High-throughput results as filed in PubChem.
Hits are enriched below; roughly 3.1% of the tested compounds scored in any of these assays.
BRCA1 expr act: BRCA1 expression activation | MCF7-BRCA1-FFLuc reporter, luminescence, 48 h; response scale: scaled: vehicle 0%, 10 µM genistein 100% | Potency, µM (top dose mostly 46.1 µM), most hits filed as activators | 380,000 compounds, 1.1% hits | AID 624202; also: nearly all actives have a fitted effect of over 80% in size
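MCF7 cells carrying a BRCA1-firefly luciferase reporter (2000 cells/well, phenol-red free MEM) were attached for 2 h at 37 °C, then given compounds for 48 h. Luminescence was read 15 min after luciferase reagent; activity normalized to genistein (10 microM) and DMSO.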
IL-2 act: activators of IL-2; 360,000 compounds, 0.065% hits; IL-2 activation reporter assay, cell-based qHTS; stimulated with anti-CD3/CD4/CD28 beads; in transgenic mouse T cells; activation, % (series mostly up to about 46 µM); in the data active = activation above about 50%; inconclusive = mostly about 30% to 49%
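Readout: EGFP and DsRed signals by fluorescent plate cytometry. Unstimulated transgenic mouse T cells received compound 60 min before antibody-bead stimulation, then incubated 18 h at 37 degrees C.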
Nrf2 activator: activates Nrf2 signaling; 410,000 compounds, 0.31% hits; Potency, µM (top dose mostly 46.1 µM), actives largely listed as activators; AREc32 ARE-luciferase reporter (MCF7-derived line), luminescence, 24 h; also: nearly all actives have a fitted effect of over 65% in size
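Each well held 1000 AREc32 cells, which were incubated with compound for 24 hr at 37 deg C after overnight attachment, and ARE reporter activity was quantified by firefly luciferase luminescence.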
ELG1 DNA repair: blocks ELG1-dependent DNA repair in HEK293T cells | HEK293T ELG1-luciferase reporter, luminescence, 16 h; DNA damage induced by 5-fluorouridine | Potency, µM (highest dose often 46.1 µM), most hits filed as inhibitors | 330,000 compounds, 2.3% hits; also: nearly all actives have a fitted effect of over 55% in size
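Cells (2,000 per well) received 5-fluorouridine plus test compound or DMSO and were incubated 16 hr at 37 °C, 5% CO2. Luciferase activity was read by luminescence 30 min after ONE-Glo addition; signal suppression marked inhibition of damage-induced ELG1 function.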
Each line names hits and unclear results; the compound was inactive in the other large screens. Unless noted, calls follow the shape of the dose curve; as a rule, active = well fitted curve in the direction sought with a large enough effect; inconclusive = small, poorly fitted or top-dose-only effect, or another doubt; inactive = no such curve, though single readings can be large; an effect the other way counts as inactive or inconclusive.

COc1cccc(/C=N/Nc2ncnc3scc(-c4ccccc4)c23)c1O	ELG1 DNA repair 7.3µM
CCCC(=O)Nc1nc(C)c(-c2csc(Nc3ccc(Cl)cc3)n2)s1	ELG1 DNA repair inconclusive
CC(=O)c1c(C)n(-c2ccc(Br)cc2)c2ccc(O)cc12	none
O=C(Nc1cccc(Oc2ccccc2)c1)C1Cc2c(-c3ccccc3)ccnc2O1 (configuration not stated)	none (no result: ELG1 DNA repair)
Cc1cc(O)c(CN2CCN(c3ccc(F)cc3)CC2)c2oc(=O)cc(C)c12	none (no result: BRCA1 expr act, IL-2 act, ELG1 DNA repair)
Clc1ccc(N2CCN(/N=C/c3ccncc3)CC2)cc1	ELG1 DNA repair 20.6µM
Cc1ccccc1N1CC(c2nc3ccccc3n2Cc2ccc(Br)cc2)CC1=O (configuration not stated)	none (no result: IL-2 act, ELG1 DNA repair)
CCN(C(=O)CN(C)S(=O)(=O)c1ccc2c(c1)c(=O)n(C)c(=O)n2C)c1ccc(OC)cc1	none (no result: IL-2 act, ELG1 DNA repair)
CCOC(=O)N1C/C(=C\c2ccccc2)C(=O)/C(=C/c2ccccc2)C1	Nrf2 activator 11µM, ELG1 DNA repair inconclusive
O=[N+]([O-])c1ccc(C[n+]2cccc3ccc4cccnc4c32)cc1	ELG1 DNA repair 7.3µM
CC1CCc2c(sc(NC(=O)Cc3ccccc3)c2C(=O)Nc2ccc(Cl)cc2)C1 (configuration not stated)	none (no result: IL-2 act, ELG1 DNA repair)
CC(C)c1ccc(OCC(=O)N2CCCCCC2)c(Br)c1	BRCA1 expr act 10µM, ELG1 DNA repair inconclusive
Cc1ccc(Cn2cc(S(=O)(=O)c3cccc(C)c3)c(=O)c3cc(F)c(N4CCOCC4)cc32)cc1	none (no result: BRCA1 expr act, IL-2 act, ELG1 DNA repair)
COc1cc(/C=C/C(=O)N(C)CC(=O)Nc2ccccc2SC)cc(OC)c1OC	ELG1 DNA repair 16.4µM
COc1ccc(C(=O)Nc2nnc(SCc3cc(=O)n4cc(Cl)ccc4n3)s2)cc1	none (no result: BRCA1 expr act, IL-2 act, ELG1 DNA repair)
COCCNC(=O)Nc1cc(C(=O)NCc2ccc(C(C)C)cc2)ccc1N1CCCC1	none (no result: BRCA1 expr act, IL-2 act, ELG1 DNA repair)
CCc1ccc(NC(=O)c2cc(Br)ccc2Br)cc1	none (no result: BRCA1 expr act, IL-2 act, Nrf2 activator)
CCC(C)NC(=O)c1c(N)n(/N=C/c2ccccn2)c2nc3ccccc3nc12 (configuration not stated)	ELG1 DNA repair inconclusive
COc1ccc2cc(-c3ccccc3)c(=O)oc2c1	BRCA1 expr act inconclusive, ELG1 DNA repair inconclusive
Cc1ccc(-c2csc(N/N=C/c3ccco3)n2)cc1	Nrf2 activator inconclusive, ELG1 DNA repair inconclusive
Cc1ccc(C)c(CN2C(=O)c3ccccc3S(=O)c3ccc(C(=O)N4CCCCC4)cc32)c1 (configuration not stated)	none (no result: IL-2 act, ELG1 DNA repair)
CSc1ccccc1NC(=O)CN(C)C(=O)/C=C/c1ccccc1	none
COC(=O)Nc1ccc2c(c1)ncn2C1CCCCC1	ELG1 DNA repair inconclusive
CCOC(=O)c1cnc(SCc2ccccc2)nc1N	BRCA1 expr act 2.2µM, ELG1 DNA repair inconclusive
CC(C)(C)S(=O)N1Cc2cc(C(=O)NCC(F)(F)F)nc(-c3cccc(-c4cccc(F)c4)c3)c2[C@H]1CCO (some centres not stated)	none (no result: ELG1 DNA repair)
O=C1/C(=N\S(=O)(=O)c2cccs2)C([n+]2cccc(Cc3ccccc3)c2)=C([O-])c2ccccc21	ELG1 DNA repair 2.3µM
Cc1ccc2c(c1)COc1c3ccc(C(=O)N4CCCCC4)cc3nn1-2	BRCA1 expr act 4.47µM, ELG1 DNA repair inconclusive
O=C(C[C@@H]1C/C=C\C[C@H](NC(=O)OCC2c3ccccc3-c3ccccc32)C(=O)OC[C@H]2CCCN2C1=O)N[C@@H](CO)Cc1ccccc1	ELG1 DNA repair 14.6µM
Cn1c(NC(=O)/C=C/c2ccccc2)cc(=O)n(C)c1=O	Nrf2 activator 7.1µM, ELG1 DNA repair inconclusive
Nc1nc[nH]c(=O)c1N	none (no result: IL-2 act, Nrf2 activator, ELG1 DNA repair)
c1ccc(-c2nc(N3CCCCCC3)c3ccccc3n2)nc1	ELG1 DNA repair 2.6µM
COc1ccc(N(C)S(=O)(=O)c2cccc(C(=O)OCC(=O)c3c(N)n(C)c(=O)n(C)c3=O)c2)cc1	ELG1 DNA repair 18µM
CCN(CC(=O)NC1CCS(=O)(=O)C1)c1nc(-c2ccccc2)nc2ccccc12 (configuration not stated)	ELG1 DNA repair 13µM
CCOC(=O)c1nc(NNC(=O)c2ccc([N+](=O)[O-])cc2)sc1C	ELG1 DNA repair 16µM
CCCCN(CC)C(=O)CSc1nc2ccccc2c(=O)n1Cc1ccco1	none (no result: BRCA1 expr act, IL-2 act, ELG1 DNA repair)
O=C1/C(=C\c2cc([N+](=O)[O-])ccc2O)SC(=S)N1Cc1ccc(Cl)cc1	ELG1 DNA repair 18µM
Cc1ccc(CNC(=O)C2CCN(c3nc4ccccc4n(C)c3=O)CC2)cc1	none (no result: IL-2 act, ELG1 DNA repair)
COc1cc(-c2nc(-c3ccccc3)c(-c3cc([N+](=O)[O-])ccc3C)[nH]2)cc(OC)c1OC	ELG1 DNA repair 7.3µM
COc1ccc(/C=C2\CC/C(=C\c3ccc(OC)cc3OC)C2=O)c(OC)c1	none
COc1ccccc1NC(=O)CN1CCN(C2c3ccccc3-c3ccccc32)CC1	ELG1 DNA repair 3.66µM
CCOc1ccc2nc(NC(=O)C(CC)Sc3nc(C)cc(=O)[nH]3)sc2c1 (configuration not stated)	BRCA1 expr act 5.62µM, ELG1 DNA repair inconclusive
CCOC(=O)c1cccc(NC(=O)CN2C(=O)CC(C)(C)Sc3ccccc32)c1	none (no result: BRCA1 expr act, IL-2 act, ELG1 DNA repair)
O=C(Nc1ccccc1F)c1ccc(-c2cccc([N+](=O)[O-])c2)o1	BRCA1 expr act inconclusive, Nrf2 activator 1.4µM, ELG1 DNA repair inconclusive
CCCSc1ncc(Cl)c(C(=O)Nc2nc3ccc(C)cc3s2)n1	none (no result: BRCA1 expr act, IL-2 act, ELG1 DNA repair)
CC(=O)Oc1ccc2occ(C(=O)c3ccccc3)c2c1	BRCA1 expr act 7.1µM (no result: ELG1 DNA repair)
O=C(NCC1CCCO1)c1ccc2c3n(nc2c1)-c1ccccc1CO3 (configuration not stated)	BRCA1 expr act 2.51µM, ELG1 DNA repair inconclusive
CCOc1ccc(OCc2ccc(C(=O)N3CCOCC3)cc2)cc1	ELG1 DNA repair inconclusive
CCCCNC(=S)N(Cc1ccco1)Cc1cc2cc3c(cc2[nH]c1=O)OCCO3	ELG1 DNA repair 14.6µM
COc1ccccc1CNC(=O)Cc1ccccc1	BRCA1 expr act 11.2µM, ELG1 DNA repair inconclusive
COc1cccc(N2CCN(C(=O)c3ccc(CS(=O)Cc4ccc(Cl)cc4)o3)CC2)c1 (configuration not stated)	ELG1 DNA repair 20.6µM
O=C(c1cc2c(s1)-c1ccccc1S(=O)(=O)C2)N1CCN(Cc2ccccc2)CC1	ELG1 DNA repair 13µM
COc1ccc(NC(=O)/C(C#N)=C/c2c(C)nn(-c3ccc(F)cc3)c2Cl)cc1OC	Nrf2 activator 16µM
COc1ccccc1OCC(=O)N1CCN(S(=O)(=O)c2ccc(Cl)cc2)CC1	none
Cn1cnc2c(=O)oc3ccc(S(=O)(=O)Nc4ccc(F)cc4)cc3c21	none (no result: BRCA1 expr act, IL-2 act, ELG1 DNA repair)
CCOc1ccc(C(=O)Cc2cc3cccc(OC)c3oc2=O)cc1	none
COc1cc(OC)cc(C(=O)Nc2ccc(C(=O)Nc3ccccc3OC)cc2)c1	ELG1 DNA repair 16µM
COc1ccc(C(O)c2cnc(C)n2Cc2ccccc2)cc1 (configuration not stated)	none (no result: ELG1 DNA repair)
CC(=O)c1ccc(N2CCN(c3ncccn3)CC2)cc1	BRCA1 expr act 10µM, ELG1 DNA repair inconclusive
Cc1nn2c(C(F)(F)F)cc(-c3ccc(Cl)cc3)nc2c1C(=O)N1CCOCC1	ELG1 DNA repair 16µM
COc1cc(/C=N/N=C2/NC(=O)C(CC(=O)O)S2)ccc1OCc1cccc(Cl)c1 (configuration not stated)	BRCA1 expr act 11µM
CCOc1ccc(C(=O)c2cn(CC(=O)Nc3ccc(F)c(F)c3)c3cc4c(cc3c2=O)OCCO4)cc1	none (no result: IL-2 act, ELG1 DNA repair)
COCCNC(=O)C1(C)CCCN(C(=O)COc2ccccc2)C1 (configuration not stated)	none (no result: ELG1 DNA repair)
CCn1c2ccccc2c2cc(NC(=O)N3CCCCC3)ccc21	BRCA1 expr act 8.9µM (no result: ELG1 DNA repair)
